EWS-Fli inh – EWS/Fli transcriptional activity inhibition; A673 NR0B1-luciferase reporter, viability-normalised; inhibition, % at 12.6 µM; hit rate 0.67% among 350,000;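 active = mean inhibition of at least 50% after viability correction, with every replicate also passing that limit; inconclusive = mean reaches 50% but only one of two replicates passes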;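 also: firefly luciferase signal divided by Alamar Blue viability fluorescence both relative to DMSO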
PGC1a acetyl inh – lowers PGC1a acetylation signal in U2OS cells. AlphaScreen anti-acetyl-lysine; with virally co-expressed GCN5 acetyltransferase. inhibition, % at 15.6 µM. hit rate 0.17% among 350,000. AID 651687;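 active = every replicate shows inhibition of at least 40%; inconclusive = mean inhibition at least 40% but some replicate below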;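 also: 0% = neutral control wells and 100% = positive control wells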
PAX8 reporter – PAX8 transcriptional activity inhibition | hit rate 1.2% among 360,000 | inhibition, % at 12.6 µM | RMG-I TPO-luciferase reporter, SteadyGlo, 24 h;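 active = mean replicate inhibition at least 60% with every replicate also reaching 60%; inconclusive = only one of the two criteria is met; inactive = mean below 60% and not all replicates reaching 60%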;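 also: luciferase light reporting Pax8 driven TPO promoter activity; plate controls were median of neutral control wells for no effect and mitoxantrone controls for full effect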
HIV Env fusion – HIV envelope-mediated fusion inhibition. HeLa-JRFL Env/CEM21 cell fusion, luciferase. inhibition, % at 12.3 µM. hit rate 1.1% among 360,000. AID 651610;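 active = mean replicate inhibition score of at least 50 and every replicate individually at or above 50; inconclusive = only one of the two criteria met; inactive = mean below 50 and not all replicates reaching 50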;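 also: 0% = plate neutral controls and 100% = maraviroc near 300 nM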
GSIS activator – primary screen for activators of insulin secretion dependent on glucose, INS-1E cells, GLuc reporter luminescence; activation, % at 16.6 µM; INS-1E GLuc reporter insulin secretion, 2-3 h; hit rate 0.61% among 370,000;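 active = lowest replicate activation of at least 40%, so every replicate reaches that level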;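 also: 0% = median of neutral control wells and 100% = median of IBMX positive control wells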
CFTR F508del cor – CFTR F508del correction in bronchial cells. hit rate 0.36% among 350,000. CFBE cells, YFP halide quenching; stimulated with forskolin plus potentiator P3; % fluorescence drop versus neutral controls. activity (quench increase), % at 7.58 µM. AID 720511;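 active = mean added fluorescence quench of at least 8% versus neutral control, with both replicates also reaching 8%; inconclusive = only one of the mean or replicate conditions met; inactive = mean below 8% and not both replicates reaching 8%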;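 also: cells transiently co-express mutant CFTR-F508del with the halide-sensitive YFP; corrector assay measuring rescue of mutant channel to the surface after 24 h compound exposure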
* marks the source's active call; other numbers are inactive results; [ ] = another dose, or the depositor's remark. An excerpt weighted towards active compounds, which were near 2.7% of everything screened.

`CCC(=O)N1C[C@@H](O)COC[C@H]2O[C@@H](CC(=O)NC)CC[C@@H]21` gave EWS-Fli inh 7.7, PGC1a acetyl inh 0.5, PAX8 reporter 4.5, HIV Env fusion -14.5[16.7 µM], GSIS activator 11.5 and CFTR F508del cor -1.3.
COc1ccc(-c2ccccc2[C@H]2[C@@H](CO)N(C(=O)C3CC3)[C@H]2C#N)cc1 was read as EWS-Fli inh 4.8, PGC1a acetyl inh 7.9, PAX8 reporter -6.6, GSIS activator 14.8 and CFTR F508del cor 2.0.
For COc1cc(C(=O)OCc2cc(=O)c(O)co2)ccc1OC(F)F the results were EWS-Fli inh 1.6, PAX8 reporter -11.3, HIV Env fusion -34.6, GSIS activator 52.0* and CFTR F508del cor 3.5.
`CCc1nn(C(C)C(=O)N2CCN(c3ccc(OC)cc3)CC2)c(=O)c2cc3occc3n12` (stereo not given) gave EWS-Fli inh 54.8*, PGC1a acetyl inh -0.7, PAX8 reporter 46.4, HIV Env fusion -112.2, GSIS activator 12.5 and CFTR F508del cor 2.0.
For C[C@H]1CN([C@@H](C)CO)C(=O)Cc2cc(NC(=O)Nc3ccc(C(F)(F)F)cc3)ccc2O[C@H]1CN(C)C(=O)NC1CCCCC1 the results were EWS-Fli inh -0.9, PGC1a acetyl inh 6.8, PAX8 reporter 78.2*, HIV Env fusion -7.2[16.7 µM] and CFTR F508del cor 5.7.
`CN(C[C@H](Cc1ccccc1)N(C[C@@H](CC1CCCCC1)N(CCc1ccccc1)N=O)N=O)N=O` gave EWS-Fli inh 5.8, PAX8 reporter 9.2, HIV Env fusion 55.5*, GSIS activator -19.1 and CFTR F508del cor 5.4.
For Cc1cccc(N=Nc2ccc(O)c3ncccc23)c1 the results were PAX8 reporter 52.5, HIV Env fusion 30.6 and GSIS activator -11.5.
CC(C)CCN1CC(O)=C(c2nc(-c3ccc(Cl)cc3)cs2)C1=N was read as PGC1a acetyl inh 1.4 and GSIS activator 78.3*.
For COc1cccc(C2C(C#N)=C(N)Oc3cc(N)ccc32)c1OC (stereo not given) the results were PGC1a acetyl inh 3.1, PAX8 reporter -0.6, HIV Env fusion -22.7 and GSIS activator -1.1.
`O=C(Oc1ccc(/C=N/NC(=O)c2ccccn2)cc1)c1ccc(Br)cc1` gave EWS-Fli inh -41.0, HIV Env fusion -21.9 and CFTR F508del cor -0.7.
Screening Cc1ccc(S(=O)(=O)N2CCOCC2)cc1NC(=O)CSc1nnc(COc2ccccc2F)n1N returned EWS-Fli inh 0.0, PGC1a acetyl inh -3.5, PAX8 reporter -6.6, HIV Env fusion -5.0, GSIS activator 7.5 and CFTR F508del cor 28.2*.
`CCOC(=O)Cn1c(COc2ccccc2OC)[n+](C)c2ccccc21` gave EWS-Fli inh 1.8, PGC1a acetyl inh 2.4, PAX8 reporter -29.4, HIV Env fusion -11.4 and CFTR F508del cor -0.2.
Screening O=C(CN(c1ccc(Cl)cc1)S(=O)(=O)c1ccc(Cl)c([N+](=O)[O-])c1)NCCc1ccccc1 returned EWS-Fli inh 21.8, PGC1a acetyl inh 23.5, PAX8 reporter 79.4*, HIV Env fusion 12.5, GSIS activator 18.2 and CFTR F508del cor 0.6.
C[C@@H]1CN([C@@H](C)CO)C(=O)Cc2cc(NC(=O)Nc3ccc(F)cc3)ccc2O[C@H]1CN(C)S(=O)(=O)c1cccs1 was read as EWS-Fli inh 2.0, PGC1a acetyl inh -4.5, PAX8 reporter 21.1, HIV Env fusion -2.8[16.7 µM], GSIS activator -14.2 and CFTR F508del cor 1.3.
N#C[C@H]1N[C@H](CO)[C@@H]1c1ccc(-c2cccc(F)c2)cc1 was read as EWS-Fli inh -7.5, PGC1a acetyl inh 0.5, PAX8 reporter -1.2, GSIS activator 0.1 and CFTR F508del cor 2.8.
Screening O=C(C[C@H]1CC[C@H](NS(=O)(=O)c2ccc(F)cc2)[C@H](CO)O1)NC1CCCCC1 returned EWS-Fli inh 2.2, PGC1a acetyl inh 21.5, PAX8 reporter 5.1, HIV Env fusion 9.4[16.7 µM], GSIS activator -5.6 and CFTR F508del cor -3.8.
`O=C(c1cc(-c2ccc(Cl)cc2Cl)on1)N1CCCCCC1` gave EWS-Fli inh -4.5, PGC1a acetyl inh -9.8, PAX8 reporter -160.4, HIV Env fusion -88.3, GSIS activator 11.7 and CFTR F508del cor -2.0.
COc1ccc(C#Cc2ccc([C@@H]3[C@H](CO)N4CCCCN(C(=O)Nc5ccccc5)C[C@@H]34)cc2)cc1 was read as EWS-Fli inh 69.7*, PGC1a acetyl inh -78.0, PAX8 reporter 54.0, GSIS activator -16.8 and CFTR F508del cor -4.9.
C[C@@H]1CN([C@@H](C)CO)C(=O)c2cccc(N(C)C)c2O[C@H]1CN(C)C(=O)NC1CCCCC1 was read as PGC1a acetyl inh 0.2, PAX8 reporter -5.9, HIV Env fusion -21.3[16.7 µM], GSIS activator -11.2 and CFTR F508del cor 2.0.
CC(=O)Nc1ccc(/C=C(\C#N)S(=O)(=O)c2ccc(C)cc2)cc1 was read as EWS-Fli inh 6.4, PGC1a acetyl inh -11.7, PAX8 reporter -1.5, HIV Env fusion 10.9, GSIS activator 59.6* and CFTR F508del cor 2.4.
Screening O=C(NCc1ccccc1)C1C(=O)Nc2ccccc2C(=O)N1C1CCCC1 (stereo not given) returned EWS-Fli inh 2.2, PAX8 reporter -8.7, HIV Env fusion 39.3, GSIS activator 10.9 and CFTR F508del cor -0.6.
Screening Cc1ccc(S(=O)(=O)Nc2ccc3c(c2)C(=O)N([C@H](C)CO)C[C@H](C)[C@H](CN(C)C(=O)c2ccccc2)OCCCC[C@H](C)O3)cc1 returned EWS-Fli inh -6.4, PGC1a acetyl inh 5.2, PAX8 reporter 96.0*, HIV Env fusion -30.0[16.7 µM], GSIS activator -35.2 and CFTR F508del cor 2.6.
Screening CCNc1nc(NCC)nc(N(C#N)C(C)C)n1 returned EWS-Fli inh -4.0, PGC1a acetyl inh 6.4, PAX8 reporter 2.1, HIV Env fusion -16.7, GSIS activator 47.8* and CFTR F508del cor 1.7.
`CCS(=O)(=O)c1ccc(OC)c(N=Nc2ccc(O)c3ncccc23)c1` gave EWS-Fli inh -0.5, PGC1a acetyl inh 10.8, PAX8 reporter 50.0, HIV Env fusion 36.2, GSIS activator -15.1 and CFTR F508del cor 2.2.
CC(C)Cn1c(Cc2ccccc2)n[nH]c1=S was read as EWS-Fli inh 1.8, PGC1a acetyl inh 8.6, GSIS activator 55.2* and CFTR F508del cor 0.8.
CCCOc1ccc(N2C(=O)CC(N(CCOC34CC5CC(CC(C5)C3)C4)C(C)=O)C2=O)cc1 (stereo not given) was read as EWS-Fli inh -0.3, PGC1a acetyl inh 3.1, PAX8 reporter -1.2, HIV Env fusion 57.1*, GSIS activator -26.4 and CFTR F508del cor 0.1.
